Assay [1] is described as follows: qHTS for Inhibitors of the Functional Ribonucleoprotein Complex (vRNP) of Lassa (LASV) Arenavirus: LASV Primary Screen - GLuc reporter signal (AID 1347082; calls by dose curve; tested in HEK293 reporter line; note: % is set by controls: 0 for no effect and ±100 for the full control effect; nearly all actives have a fitted effect of over 60% in size). Background: Quantitative high-throughput screening tests each substance at several concentrations.
The target in assay [2] is Luciferin 4-monooxygenase (Photinus pyralis) (UniProt P08659). The experiment in a line: Biochemical firefly luciferase enzyme assay for NPC (AID 624030).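 Note: purified P. pyralis luciferase at 10 nM with luciferin and ATP substrate; 0% = DMSO and -100% = full luciferase inhibition by PTC124 control; nearly all actives have a fitted effect of over 70% in size.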 Put shortly:
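Purified P. pyralis luciferase at 10 nM in 50 mM Tris Acetate (final), luminescence read within 5 minutes of enzyme addition to compounds. Activity normalised to PTC124 versus DMSO; concentration-response curves classed by r2, magnitude and activity.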

A short description of assay [3]: qHTS Assay for Identifying Gametocytocidal Compounds (AID 743244).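 Note: % is set by controls: 0 for no effect and ±100 for the full control effect; actives lower the fluorescent signal which means gametocytes are killed.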 The settings on record: P. falciparum 3D7 stage III-V gametocytes, alamarBlue, 72 h; max response: active compounds read low. Put shortly:
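Compounds are pinned into medium, gametocytes (stage III–V, 3D7, 20,000 cells/well) added, and plates held 72 h at 37 °C in 5% CO2. AlamarBlue follows for 24 h before fluorescence reading.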

Assay [4] in a line: P-glycoprotein substrates identified in KB-8-5-11 adenocarcinoma cell line, qHTS therapeutic library screen (AID 1346987). Note: % is set by controls: 0 for no effect and ±100 for the full control effect; nearly all actives have a fitted effect of over 65% in size. Put shortly:
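Luminescence from CellTiter-Glo, read 5 min after addition, quantified survival of KB-8-5-11 (P-gp-overexpressing) cells exposed to compounds for 72 h. AC50 was derived from concentration-response curves.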

The nature of assay [5]: Drug repurposing screens with cells derived from glioblastoma tumor samples (AID 1345199). Note: nearly all actives have a fitted effect of over 40% in size. Note: potency is the fitted concentration of half-maximal effect. The settings on record: GBM patient neurospheres viability, ATP luminescence, 48 h; Potency: tumour line A; series mostly up to 45.9 µM. In outline: (§1)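 Primary testing used CD133+ neurospheres from four GBM patients, seven concentrations, 48 h exposure and ATP-based viability; confirmation added three slower-growing patient lines.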

Assay [6] deals with astro. The assay is described as above. The conditions noted are these: viability, ATP luminescence, 48 h; series mostly up to 45.9 µM. Put shortly: as §1
A short description of assay [7]: qHTS for Inhibitors of the Functional Ribonucleoprotein Complex (vRNP) of Lassa (LASV) Arenavirus: Viability assay - alamar blue signal for LASV Primary Screen (AID 1347083; calls by dose curve; tested in HEK293 reporter line; note: % is set by controls: 0 for no effect and ±100 for the full control effect; nearly all actives have a fitted effect of over 80% in size).
Assay [8] is described as follows: qHTS for Inhibitors of the Functional Ribonucleoprotein Complex (vRNP) of Lymphocytic Choriomeningitis Arenaviruses (LCMV): Viability assay - alamar blue signal for LCMV Primary Screen (AID 1347085; calls by dose curve; tested in HEK293 reporter line; note: % is set by controls: 0 for no effect and ±100 for the full control effect; nearly all actives have a fitted effect of over 80% in size).
For assay [9], the target named is Nucleoprotein (Lymphocytic choriomeningitis virus (strain Armstrong)) (UniProt P09992). The experiment in a line: qHTS for Inhibitors of the Functional Ribonucleoprotein Complex (vRNP) of Lymphocytic Choriomeningitis Arenaviruses (LCMV): LCMV Primary Screen - GLuc reporter signal (AID 1347086; calls by dose curve; note: % is set by controls: 0 for no effect and ±100 for the full control effect; nearly all actives have a fitted effect of over 70% in size).
Chain of Nucleoprotein (Lymphocytic choriomeningitis virus (strain Armstrong)) (P09992 whole entry, looked up): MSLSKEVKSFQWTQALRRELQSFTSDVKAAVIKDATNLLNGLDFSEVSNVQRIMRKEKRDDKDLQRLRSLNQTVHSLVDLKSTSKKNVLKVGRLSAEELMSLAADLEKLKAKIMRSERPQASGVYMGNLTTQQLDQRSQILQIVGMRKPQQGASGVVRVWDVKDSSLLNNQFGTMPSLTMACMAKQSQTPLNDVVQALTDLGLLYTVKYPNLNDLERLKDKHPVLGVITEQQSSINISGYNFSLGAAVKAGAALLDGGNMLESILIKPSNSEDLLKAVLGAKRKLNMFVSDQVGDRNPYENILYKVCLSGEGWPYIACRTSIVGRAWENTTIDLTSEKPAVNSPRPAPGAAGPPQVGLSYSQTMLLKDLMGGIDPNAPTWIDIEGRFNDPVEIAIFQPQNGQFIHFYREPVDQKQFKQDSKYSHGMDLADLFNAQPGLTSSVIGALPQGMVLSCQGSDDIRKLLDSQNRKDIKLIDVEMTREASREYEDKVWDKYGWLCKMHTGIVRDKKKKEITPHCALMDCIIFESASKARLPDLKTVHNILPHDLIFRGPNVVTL

Results filed as inconclusive are left out. Values without a mark were called inactive. Active and inactive are the calls of the source. Unless noted, calls come from the whole dose curve; as a rule, active = well fitted curve in the direction sought with a large enough effect; inconclusive = small, poorly fitted or top-dose-only effect, or another doubt; inactive = no such curve, though single readings can be large; an effect the other way counts as inactive or inconclusive.

Chain of Luciferin 4-monooxygenase (Photinus pyralis) (P08659 whole entry, looked up): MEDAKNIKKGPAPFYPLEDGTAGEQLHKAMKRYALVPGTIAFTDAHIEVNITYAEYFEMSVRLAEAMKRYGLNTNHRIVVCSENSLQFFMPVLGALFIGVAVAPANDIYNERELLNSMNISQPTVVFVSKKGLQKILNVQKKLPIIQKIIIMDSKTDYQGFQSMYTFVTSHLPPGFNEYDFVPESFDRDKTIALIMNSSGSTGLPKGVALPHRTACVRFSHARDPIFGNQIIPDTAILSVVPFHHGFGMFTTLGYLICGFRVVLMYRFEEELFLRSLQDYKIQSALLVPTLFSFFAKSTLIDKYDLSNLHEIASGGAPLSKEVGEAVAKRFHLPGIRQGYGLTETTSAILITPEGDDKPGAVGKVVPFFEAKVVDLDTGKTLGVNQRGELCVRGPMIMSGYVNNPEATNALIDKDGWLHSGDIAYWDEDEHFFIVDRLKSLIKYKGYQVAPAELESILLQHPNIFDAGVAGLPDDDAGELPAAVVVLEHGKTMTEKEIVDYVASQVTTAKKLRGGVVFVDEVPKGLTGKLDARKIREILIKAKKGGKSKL

As for `CC=CC(=O)N(CC)c1ccccc1C`, the Potency result in assay [1] was “inactive”.
Turning to `O=C(O)CCCO`, the Potency entry in [2], in assay [4], in assay [5] and in assay [6] was “inactive” throughout. In assay [3], the max response is 2.34%.
Turning to `CCCCCc1cc(O)c2c(c1)OC(C)(C)c1ccc(C)cc1-2`, the Potency entry in [2], in assay [1], in [7], in [8] and in [9] was “inactive” each time. Moreover, the Potency in assay [6] is 22.4 µM (active).

The values are drawn from PubChem BioAssay (NCATS).
